A selection: hits, their analogues and other compounds. The true share with any hit is near 3.3%.
Autofluor counter – counter-screen for toxin protease inhibitors: compound fluorescence | compound autofluorescence counterscreen, microsphere flow cytometry; active compounds read high | fluorescence intensity (no concentration beside the values) | hit rate 3.1% among 360,000; in the data active means fluorescence intensity above about 16000; inconclusive means no clear call, values can overlap the other calls
MazF activator – MazEF (E. coli) toxin RNase activation; hit rate 0.32% among 350,000; AID 504720; activation, % at 20 µM; FAM/BHQ RNA-DNA oligo cleavage fluorescence, 5 h; P0AE70; in the data active means activation above about 50%
BoNT-A LC inh2 – inhibitors of Botulinum neurotoxin A light chain protease | multiplex microsphere protease substrate cleavage, flow cytometry | inhibition, % at 10 µM | hit rate 0.17% among 360,000; further: plate controls were buffer without enzyme for full effect and enzyme alone for no effect
Anthrax LF inh2 – inhibitors of Bacillus anthracis lethal factor protease | hit rate 0.12% among 360,000 | multiplex microsphere protease cleavage assay, LF | P15917 | inhibition, % at 10 µM; further: plate controls were buffer without enzyme for full effect and enzyme alone for no effect
Target sequence (P15917 whole entry, looked up): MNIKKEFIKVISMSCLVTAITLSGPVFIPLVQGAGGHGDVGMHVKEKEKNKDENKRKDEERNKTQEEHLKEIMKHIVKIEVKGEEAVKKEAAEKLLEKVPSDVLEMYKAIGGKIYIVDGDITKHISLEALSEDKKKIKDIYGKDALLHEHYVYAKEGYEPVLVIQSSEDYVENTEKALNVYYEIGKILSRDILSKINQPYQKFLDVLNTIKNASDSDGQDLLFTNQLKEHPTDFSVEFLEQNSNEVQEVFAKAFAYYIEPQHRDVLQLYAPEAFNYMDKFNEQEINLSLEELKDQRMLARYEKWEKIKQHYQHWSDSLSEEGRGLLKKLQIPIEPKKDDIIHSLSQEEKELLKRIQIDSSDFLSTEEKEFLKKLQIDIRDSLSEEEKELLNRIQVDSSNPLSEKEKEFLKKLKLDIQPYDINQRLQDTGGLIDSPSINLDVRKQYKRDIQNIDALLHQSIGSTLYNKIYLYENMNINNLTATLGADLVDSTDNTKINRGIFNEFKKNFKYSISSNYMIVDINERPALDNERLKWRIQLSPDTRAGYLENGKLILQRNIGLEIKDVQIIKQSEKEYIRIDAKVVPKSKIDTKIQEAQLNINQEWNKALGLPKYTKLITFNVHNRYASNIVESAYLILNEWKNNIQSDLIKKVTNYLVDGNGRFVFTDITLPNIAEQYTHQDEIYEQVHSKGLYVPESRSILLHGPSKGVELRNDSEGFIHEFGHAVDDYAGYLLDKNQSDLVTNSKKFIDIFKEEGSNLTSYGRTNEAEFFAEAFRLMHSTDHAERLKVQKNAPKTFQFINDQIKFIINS
BoNT-F LC inh – BoNT F light chain protease inhibition. Multiplex microsphere protease cleavage assay, flow cytometry. inhibition, % at 10 µM. hit rate 0.22% among 360,000. AID 588497; in the data active means inhibition above about 35%, passing the limit was not always enough; inconclusive means no clear call, values can overlap the other calls; further: plate controls were buffer without enzyme for full effect and enzyme alone for no effect
SSB-PriA inh – blocks PriA binding to SSB C-terminal tail; AlphaScreen SSBct-PriA binding, biotinylated peptide; inhibition, % at 33 µM; hit rate 0.6% among 430,000; in the data active means inhibition mostly above about 37%, no sharp cut-off; inactive means mostly below about 20%;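 further: plate controls were negative control peptide for no effect and reference peptide for full effect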
An asterisk follows results filed as active. Unless noted, no stated cut-off is given here; in the data, active means inhibition above about 30%; inconclusive means no clear call, values can overlap the other calls; inactive means below that.

`CCOc1ncccc1C(=O)Nc1ccc2c(c1)CCCN2S(=O)(=O)CC` gave SSB-PriA inh 38.0*.
Cc1c(Cl)cccc1NC(=O)COc1ccc(S(=O)(=O)N2CCOCC2)cc1 was read as Autofluor counter 16522*, MazF activator -5.4, BoNT-A LC inh2 -0.2, Anthrax LF inh2 -2.0, BoNT-F LC inh 0.8 and SSB-PriA inh -8.0.
For Cn1nnnc1SCc1ccccc1F the results were Autofluor counter 22071*, MazF activator 2.8, BoNT-A LC inh2 -0.5, Anthrax LF inh2 -1.1, BoNT-F LC inh -1.1 and SSB-PriA inh -6.7.
For O=C(CSc1nnc2n(C3CCCCC3)c(=O)c3ccccc3n12)OC1CCCCC1 the results were Autofluor counter 19972*, MazF activator -2.5, BoNT-A LC inh2 -1.8, Anthrax LF inh2 0.3, BoNT-F LC inh -3.8 and SSB-PriA inh -9.3.
O=C(CSc1nnc(CCn2ccc(=O)[nH]c2=O)o1)Nc1cc(Cl)ccc1Cl was read as SSB-PriA inh -12.0.
For Cc1nc(NCCCn2ccnc2)c2ccccc2n1 the results were Autofluor counter 13700, MazF activator -2.5, BoNT-A LC inh2 -1.4, Anthrax LF inh2 -1.0, BoNT-F LC inh -1.5 and SSB-PriA inh 7.3.
Screening CCc1ccccc1NC(=O)CSC1CC(=O)N(c2ccc(C(=O)OC)cc2)C1=O (configuration not stated) returned SSB-PriA inh 9.0.
COc1cccc(C2NC(=O)NC(C)=C2C(=O)Nc2cccc(C)c2C)c1 (configuration not stated) was read as Autofluor counter 3360, MazF activator 8.8, BoNT-A LC inh2 1.1, Anthrax LF inh2 2.7, BoNT-F LC inh -5.5 and SSB-PriA inh -6.5.
Cc1nc(NC(C)C(=O)O)c2oc3ccccc3c2n1 (configuration not stated) was read as SSB-PriA inh -10.0.
CCOC(=O)c1c(C)[nH]c(C(=O)CN2C(=O)NC(C)(c3ccc4ccccc4c3)C2=O)c1C (configuration not stated) was read as Autofluor counter 20042*, MazF activator -6.4, BoNT-A LC inh2 -1.6, Anthrax LF inh2 -2.9, BoNT-F LC inh -2.1 and SSB-PriA inh -20.4.
For CCCCn1c(N)c(Sc2ccc(Cl)cc2)c(=O)[nH]c1=O the results were Autofluor counter 19647*, MazF activator 4.0, BoNT-A LC inh2 2.1, Anthrax LF inh2 0.1, BoNT-F LC inh 4.0 and SSB-PriA inh 1.0.
Screening Cc1nn(C)c(C)c1S(=O)(=O)NCCn1nc(-c2ccccn2)c2c1CCCC2 returned SSB-PriA inh -13.0.
Screening CCc1ccc(NC(=O)c2cccnc2)cc1 returned Autofluor counter 21122*, MazF activator 4.0, BoNT-A LC inh2 inconclusive, Anthrax LF inh2 -2.3, BoNT-F LC inh -5.0 and SSB-PriA inh 1.0.
CC(=O)Nc1nonc1-c1nc2ccccc2n1Cc1ccccc1 was read as Autofluor counter 3900, MazF activator 1.3, BoNT-A LC inh2 0.4, Anthrax LF inh2 1.8, BoNT-F LC inh 13.9 and SSB-PriA inh -10.6.
`Cc1c(Cl)cccc1S(=O)(=O)NCCn1ccn2nccc12` gave SSB-PriA inh -6.0.
`CS(=O)(=O)N1CC(C(=O)Nc2cccnc2)C1` gave SSB-PriA inh -7.0.
`Cc1cccc(Cn2cnc3c(nnn3Cc3ccccc3F)c2=O)c1` gave Autofluor counter 22956*, MazF activator 1.5, BoNT-A LC inh2 2.9, Anthrax LF inh2 -2.6, BoNT-F LC inh 1.3 and SSB-PriA inh -10.6.
O=C(Nc1ccccc1C(=O)NCCc1ccccc1)c1ccco1 was read as Autofluor counter 2599, MazF activator 11.4, BoNT-A LC inh2 0.4, Anthrax LF inh2 -1.2, BoNT-F LC inh 1.2 and SSB-PriA inh 0.5.
`COc1coc(C(=O)Nc2ccc(C(C)C)cc2)cc1=O` gave SSB-PriA inh -1.0.
For C=CCOc1ccc(NC(=O)C(=O)NCCCn2ccnc2)cc1 the results were Autofluor counter 19499*, MazF activator 0.5, BoNT-A LC inh2 4.1, Anthrax LF inh2 -1.1, BoNT-F LC inh 7.0 and SSB-PriA inh -1.9.
For CCc1ccccc1NC(=O)CN1CCC(NC(=O)COC)CC1 the results were Autofluor counter 23013*, MazF activator 7.2, BoNT-A LC inh2 inconclusive, Anthrax LF inh2 -8.1, BoNT-F LC inh -1.4 and SSB-PriA inh 1.6.
Screening C=Cc1ccc(CN2CCCN(Cc3ccc(F)cc3)S2(=O)=O)cc1 returned Autofluor counter 4100, MazF activator -1.8, BoNT-A LC inh2 0.2, Anthrax LF inh2 -5.8, BoNT-F LC inh 44.9* and SSB-PriA inh 3.0.
For CC1(C)CC(=O)C2=C(C1)OC(N)=C(C#N)C2C#Cc1ccccc1 (configuration not stated) the results were Autofluor counter 2836, MazF activator 2.8, BoNT-A LC inh2 0.9, Anthrax LF inh2 -1.5, BoNT-F LC inh 5.6 and SSB-PriA inh 8.1.
Screening CC(C)Cc1nnc(NC(=O)c2cc(-c3ccncc3)nc3ccccc23)s1 returned Autofluor counter 5007, MazF activator -4.7, BoNT-A LC inh2 1.3, Anthrax LF inh2 -13.2, BoNT-F LC inh -29.0 and SSB-PriA inh 1.2.
COc1ccc(CCNS(=O)(=O)c2cccc(C)c2)cc1OC was read as Autofluor counter 20544*, MazF activator -2.0, BoNT-A LC inh2 -1.7, Anthrax LF inh2 -1.6, BoNT-F LC inh -4.1 and SSB-PriA inh -7.1.
For COCCNC(=O)CCc1nc2cccnc2n1Cc1ccc(OC)cc1 the results were Autofluor counter 4259, MazF activator 8.2, BoNT-A LC inh2 -1.5, Anthrax LF inh2 -6.6, BoNT-F LC inh -7.2 and SSB-PriA inh 6.0.
`O=[N+]([O-])c1cccc(S(=O)(=O)NCCCn2ccnc2)c1` gave Autofluor counter 5215, MazF activator -5.8, BoNT-A LC inh2 -3.2, Anthrax LF inh2 -8.6, BoNT-F LC inh -10.0 and SSB-PriA inh 52.9*.
O=C(NCc1ccc(F)cc1)C(=O)NCC1CCN(C2CCCC2)CC1 was read as SSB-PriA inh -1.0.
CCOC(=O)C1C(=O)NC(N2CCN(Cc3ccccc3)CC2)=NC1c1ccccc1 (configuration not stated) was read as Autofluor counter 11601, MazF activator -7.1, BoNT-A LC inh2 -0.9, Anthrax LF inh2 -5.0, BoNT-F LC inh -8.4 and SSB-PriA inh -4.0.
Screening CCc1cc(-c2n[nH]c(C)c2Oc2ccc(C(C)C)cc2)c(O)cc1O returned Autofluor counter 22495*, MazF activator -5.6, BoNT-A LC inh2 inconclusive, Anthrax LF inh2 -5.0, BoNT-F LC inh -16.7 and SSB-PriA inh 29.4.
Screening CN(C)c1ccc2nc3ccc(=[N+](C)C)cc-3sc2c1 returned Autofluor counter 2168, MazF activator -4.4, BoNT-A LC inh2 31.5*, Anthrax LF inh2 7.1, BoNT-F LC inh -24.8 and SSB-PriA inh 0.9.
Screening CCCOC(=O)C1=C(C)NC2=C(C(=O)C(C(=O)OC)C(C)C2)C1c1ccc(N(CC)CC)cc1 (configuration not stated) returned Autofluor counter 8869, MazF activator -0.1, BoNT-A LC inh2 1.0, Anthrax LF inh2 13.8, BoNT-F LC inh -4.8 and SSB-PriA inh 13.7.
Screening CNC(=O)NC1CCCc2ccccc21 (configuration not stated) returned Autofluor counter 23281*, MazF activator 11.6, BoNT-A LC inh2 0.6, Anthrax LF inh2 -2.1, BoNT-F LC inh 1.4 and SSB-PriA inh -21.9.
For CC(C)NC(=O)CSc1nc2ccccc2n1-c1ccccc1 the results were Autofluor counter 22704*, MazF activator -1.9, BoNT-A LC inh2 -0.4, Anthrax LF inh2 0.8, BoNT-F LC inh -2.1 and SSB-PriA inh 1.0.
O=C(NCCc1ccccc1)c1noc2c1CCCCC2 was read as Autofluor counter 19823*, MazF activator 4.0, BoNT-A LC inh2 2.9, Anthrax LF inh2 0.2, BoNT-F LC inh 0.4 and SSB-PriA inh -17.1.
For COc1ccc(C(=O)NNC(C)=CC(=O)C(F)(F)C(F)(F)C(F)(F)F)cc1 the results were SSB-PriA inh -5.9.
For Cc1ccc(-n2ccnc2N2CCN(C(=O)COc3ccccc3)CC2)cc1 the results were SSB-PriA inh 68.0.
`COC(=O)c1cccc(NC(=O)c2ccc(S(=O)(=O)N3CCN(C)CC3)cc2)c1` gave Autofluor counter 23982*, MazF activator 3.5, BoNT-A LC inh2 -4.4, Anthrax LF inh2 -0.4, BoNT-F LC inh -9.5 and SSB-PriA inh -1.3.
